Results taken from PubChem BioAssay (NCI).
The panel holds about 79,000 compounds, 15% with a hit somewhere; the sample as a whole holds those more often. Calls of active or inactive are those of the source. Rule as the data show it: active = growth inhibition above about 70%; inactive = the rest.

How the values were obtained:
[1] = NCI Yeast Anticancer Drug Screen. Data for the rad50 strain (AID 155);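 also: 0% = growth of vehicle-only cultures of the same strain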; conditions: S. cerevisiae rad50 strain growth inhibition; at 50.0 µM; active compounds read high
Outline: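 Genetically altered yeast (DNA repair pathway); compound treatment; growth inhibition vs vehicle ctrl.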

[2] = NCI Yeast Anticancer Drug Screen. Data for the mec2-1 strain (AID 157); conditions: S. cerevisiae mec2-1 strain, at 50.0 µM, active compounds read high
Outline: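 Vehicle-treated cultures served as reference for growth inhibition of compound-exposed mec2-1 yeast.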

[3] = NCI Yeast Anticancer Drug Screen. Data for the sgs1 mgt1 strain (AID 161);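 also: 0% = growth of cultures given vehicle only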; conditions: S. cerevisiae sgs1 mgt1 strain, at 50.0 µM, active compounds read high
Outline: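 Read-out: growth inhibition vs vehicle controls. Cells: mutant yeast strain deficient in DNA damage repair.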

[4] = NCI Yeast Anticancer Drug Screen. Data for the cln2 rad14 strain (AID 165);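 also: 0% = growth equal to vehicle treated cultures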; conditions: S. cerevisiae cln2 rad14 strain, at 50.0 µM, active compounds read high
Outline: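 Each compound was tested on cln2 rad14 yeast. Inhibition of growth was calculated against vehicle-exposed controls.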

[5] = NCI Yeast Anticancer Drug Screen. Data for the bub3 strain (AID 167); conditions: S. cerevisiae bub3 mutant strain, at 50.0 µM, active compounds read high
Outline: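 Yeast carrying a defined mutation is treated with each compound, and growth is compared with that of vehicle-exposed cells to give inhibition.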

[6] = NCI Yeast Anticancer Drug Screen. Data for the mlh1 rad18 strain (AID 175); conditions: S. cerevisiae mlh1 rad18 strain growth inhibition; at 50.0 µM; active compounds read high
Outline: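 Vehicle-treated cultures served as the reference for growth inhibition in a yeast strain carrying DNA damage repair alterations exposed to each compound.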

Measured: growth inhibition

Cn1nc(-c2ccc(Cl)c(Cl)c2)[n+]([O-])c2c(=O)n(C)c(=O)nc1-2
active: [1] 88.8% | [2] 92.1% | [3] 88.8% | [4] 89% | [5] 85.3% | [6] 91.3%

CCOC(=O)C(=O)C(CCc1ccc2ccc3cccc4ccc1c2c34)C(=O)OCC (stereo unspecified)
inactive: [1] 10.2% | [2] 20.9% | [3] 6.55% | [4] -21.8% | [5] 0.35% | [6] 31.4%

COc1cc2c(c3c1c(=O)c1ccccc1n3C)C=CC1(CCCCC1)O2
active: [3] 91% | [4] 86.5% | [5] 87.5%
inactive: [1] -12.4% | [2] -19.6% | [6] -7.4%

CC1(CCOCc2ccccc2)NC(=O)N(CCC#N)C1=O (stereo unspecified)
inactive: [1] 6.9% | [2] -9.65% | [3] -4.6% | [4] -10.2% | [5] 2.55% | [6] 12.6%

COc1cccc(/C(Cl)=C(\C=O)c2cccc(OC)c2)c1
inactive: [1] 12.8% | [2] 19.1% | [3] 2.2% | [4] 10.7% | [5] 34% | [6] -10.1%

O=C(COc1ccc(Cl)cc1)Nc1ccccc1Br
inactive: [1] 11% | [2] 12.1% | [3] 7.35% | [4] 9% | [5] 33.7% | [6] -4.55%

O=C1C=CC(n2cc(F)c(=O)[nH]c2=O)O1 (stereo unspecified)
inactive: [1] 27.1% | [2] 44.2% | [3] 44.9% | [4] 12.9% | [5] 9.3% | [6] -43.9%

COC(=O)Nc1cc2c3c(c1)CCCN3CCC2
inactive: [1] -6.35% | [2] -4.05% | [3] -2.2% | [4] -10.2% | [5] 10.1% | [6] 1.8%

N#CC(C#N)=CC(C#N)C#N
inactive: [1] -10% | [2] -4.3% | [3] -12.2% | [4] -65.1% | [5] 5.1% | [6] -11.7%

Cc1[nH]nc2c1NC(=O)OC2
inactive: [1] -3.1% | [2] -1.1% | [3] 1.5% | [4] -23.4% | [5] -8.15% | [6] 2.45%

C/C=C/C1OC(OC)(OC)C1(OC)OC (stereo unspecified)
inactive: [1] 38.8% | [2] 9.85% | [3] 18.9% | [4] 3.25% | [5] 11.3% | [6] 11.6%

O=C(NNC(=O)c1ccncc1)c1ccncc1
inactive: [1] -22.9% | [2] 1.2% | [3] -9.45% | [4] -30.3% | [5] -2.4% | [6] -23.9%

O=[N+]([O-])c1ccc(OCC#CCOc2ccc([N+](=O)[O-])c(C(F)(F)F)c2)cc1C(F)(F)F
inactive: [1] 31.4% | [2] -13.6% | [3] -0.2% | [4] 4.65% | [5] -2.3% | [6] -3.75%

COc1cc(C2OCCO2)ccc1O
inactive: [1] 12.8% | [2] 7.05% | [3] -0.35% | [4] 39% | [5] 5.05% | [6] -11%

CS(=O)(=O)OCCN1C(=O)CNC1=O
inactive: [1] 4.6% | [2] 8.35% | [3] -9.45% | [4] -27.8% | [5] 9.55% | [6] -2.7%

CCOc1ccc(Cc2ccc3c(c2)OCO3)cc1C
inactive: [1] -17.2% | [2] -13.3% | [3] -7.55% | [4] -13.2% | [5] -2.1% | [6] 2.2%

CCOC(=O)C(=CN1CCCc2ccccc21)C(=O)OCC
inactive: [1] 5.05% | [2] -17.1% | [3] 13.6% | [4] -35% | [5] 5.4% | [6] -6.15%

CC1=CC(=O)C=CC1=Nc1ccc(N(C)C)cc1
inactive: [1] 19.3% | [2] 32.6% | [3] 47.9% | [4] 9.35% | [5] 39.4% | [6] 16.4%

N#CC(/C(CCCC(=O)Nc1cccc([N+](=O)[O-])c1)=N/NC(=O)c1cc2ccccc2cc1O)c1ccccc1 (stereo unspecified)
inactive: [1] 41.4% | [2] 41.4% | [3] -17.2% | [4] 9.4% | [5] 36.8% | [6] 38%

CCCN(Cc1ccccc1)CC(O)c1ccc(Cl)cc1 (stereo unspecified)
inactive: [1] 0.95% | [2] 3.5% | [3] 32.2% | [4] 2.95% | [5] 32.9% | [6] 20.1%

OCCN(Cc1ccccn1)Cc1ccccn1
inactive: [1] 14% | [2] -3.7% | [3] 36.2% | [4] 11.2% | [5] 8.4% | [6] 9%

C1CCCC(N2N=NC3C4CC(C5N=NN(C6CCCCCC6)C45)C32)CC1 (stereo unspecified)
inactive: [1] 12.8% | [2] 17.5% | [3] 7.65% | [4] 64.8% | [5] -8.55% | [6] 11.7%

O=C(Nc1ccc(Cl)c([N+](=O)[O-])c1)Oc1ccc2ccccc2c1
inactive: [1] 14.6% | [2] 3% | [3] 8.15% | [4] 11.9% | [5] 23.4% | [6] 10.7%

CC(O)CCNC(c1ccccc1)C(O)c1ccccc1 (stereo unspecified)
inactive: [1] 3% | [2] -6.95% | [3] -2.85% | [4] -7.4% | [5] 14.6% | [6] -0.85%

O=C(NC(=S)Nc1ccc2ccccc2c1)c1ccc(Cl)cc1Cl
inactive: [1] -1.45% | [2] 1.2% | [3] 28.2% | [4] -10.6% | [5] 23.4% | [6] -41.1%

CC(=O)NNc1nc(C)c(C(/C=C/c2ccc(/C=C/C(=N\NC(=O)c3ccncc3)c3sc(NNC(C)=O)nc3C)cc2)=N/NC(=O)c2ccncc2)s1
inactive: [1] -16.6% | [2] -7.35% | [3] -8.95% | [4] 12.7% | [5] 1.4% | [6] -13.3%

O=C(c1ccccc1)C(c1ccccc1)(c1ccccc1)c1ccccc1
inactive: [1] -4.1% | [2] 6.2% | [3] -17.3% | [4] -30% | [5] -10.2% | [6] 24.1%

Cc1cccc2cc3ccc4ccccc4c3cc12
inactive: [1] 29.7% | [2] 13.8% | [3] 21.9% | [4] 14.8% | [5] 4.1% | [6] 20.6%

O=C1OC(c2ccccc2)=C/C1=C/c1ccc(Cl)cc1
inactive: [1] -1.2% | [2] -17.6% | [3] -6.65% | [4] -6.2% | [5] -7.3% | [6] -8.3%

O=C1CSC(=S)N1N1C(=O)CSC1=S
inactive: [1] -24.8% | [2] -7.8% | [3] -21.5% | [4] -12.3% | [5] 5.55% | [6] -12.4%

O=C1c2ccccc2-c2cc(Cl)c(Cl)cc21
inactive: [1] 13.4% | [2] 2.1% | [3] 13.7% | [4] 17.1% | [5] -1.8% | [6] -22.2%

O=[N+]([O-])c1ccc(Oc2ccc3ccccc3c2)c([N+](=O)[O-])c1
inactive: [1] -1.4% | [2] -17.9% | [3] 1.8% | [4] -56.5% | [5] -9.75% | [6] -14.3%

C=CCOC(=O)CC
inactive: [1] 5.95% | [2] -13.2% | [3] -13% | [4] -6.05% | [5] -15.4% | [6] -10%

C=C1C(=O)O[C@@H]2[C@H]1CC[C@H](C)[C@@H]1CCC(=O)[C@@]21C
inactive: [1] 10% | [2] -0.5% | [3] 3.35% | [4] 13.8% | [5] 12.8% | [6] 14.2%

COC(=O)C1(Cc2ccc3c(c2)CCC3)Cc2ccccc2C1
inactive: [1] -9.5% | [2] -25.5% | [3] -6.1% | [4] 5.2% | [5] 29.9% | [6] -9.2%

CCN(CC)CCOC(=O)c1ccc(N=C/C=C/C(C#N)=C/NOC)cc1
inactive: [1] 0.3% | [2] 27.4% | [3] 9.85% | [4] 21.4% | [5] 9.9% | [6] 30.9%

FC(F)(F)c1ccc(C(Nc2nncs2)Nc2nncs2)cc1
inactive: [1] -6.9% | [2] -6.7% | [3] -4.5% | [4] -8.35% | [5] 7.6% | [6] 0.75%

NCCSCCC(=O)O
inactive: [1] -0.25% | [2] -12.1% | [3] -36.9% | [4] 7.3% | [5] -28.4% | [6] -22.6%

Nc1ccc(Cl)c(S(=O)(=O)O)c1
inactive: [1] 21.7% | [2] -4.35% | [3] 7.05% | [4] 8.4% | [5] 10.4% | [6] 17.1%

[Cl][Pt+2][Cl].[NH-]c1ccc(CC(=O)O)cc1[NH-]
inactive: [1] 48.4% | [2] 7.1% | [3] 23.4% | [4] 39.8% | [5] -11.1% | [6] -4.2%

CCCCNC(=O)OCCN=c1c2ccccc2ccc2ccccc12
inactive: [1] -25.6% | [2] -31.4% | [3] -9.95% | [4] 2.8% | [5] -1.3% | [6] -15.4%
